Experimental data as given in PubChem BioAssay (EPA / NIEHS).
Activity calls are given as the source filed them. How the source made its calls: active means hit-call score of the fitted dose curve at least 0.9, where 1 is the maximum; inactive means score below 0.9.

What was measured:
[1] = ATG_CRE_CIS: Attagene CIS-FACTORIAL HepG2 Assay for human cAMP Responsive Element (CRE) binding protein 3 (AID 2282926); conditions: HepG2 CRE cis-reporter, Attagene multiplexed mRNA; actives raise or lower the signal
Outline: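 Induced reporter mRNA from a CRE cis element, measured in HepG2 among many multiplexed units at 24 h. Detection used RT-PCR plus capillary electrophoresis of fluorescent fragments; DMSO served as negative control.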

[2] = biological target: CCAAT/enhancer-binding protein beta (Homo sapiens) (UniProt P17676); assay: ATG_C_EBP_CIS: Attagene CIS-FACTORIAL HepG2 Assay for human CCAAT/Enhancer Binding Protein (C/EBP) beta (AID 2282927); conditions: HepG2 Attagene cis-factorial transcription factor reporter; actives raise or lower the signal
Sequence of CCAAT/enhancer-binding protein beta (Homo sapiens) (P17676 whole entry, looked up, the tested form may be a part): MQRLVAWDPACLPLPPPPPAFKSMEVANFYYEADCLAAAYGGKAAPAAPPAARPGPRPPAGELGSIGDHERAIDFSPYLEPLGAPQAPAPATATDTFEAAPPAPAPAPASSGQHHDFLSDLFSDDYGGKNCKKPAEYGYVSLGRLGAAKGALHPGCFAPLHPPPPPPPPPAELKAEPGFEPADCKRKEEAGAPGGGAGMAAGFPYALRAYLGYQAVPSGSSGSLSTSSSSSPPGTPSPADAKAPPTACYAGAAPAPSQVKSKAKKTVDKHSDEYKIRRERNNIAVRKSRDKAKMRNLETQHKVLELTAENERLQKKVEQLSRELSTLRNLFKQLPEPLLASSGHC
Outline: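 Endogenous C/EBPb-driven reporter transcripts measured in transfected human HepG2 cells at 24 h via RT-PCR and capillary electrophoresis of labelled fragments. Activity fitted in both directions relative to DMSO baseline.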

[3] = ATG_CMV_CIS: Attagene CIS-FACTORIAL HepG2 Assay for human CMV (Internal Marker) (AID 2282928); conditions: HepG2 CMV promoter reporter, transcription factor profiling; actives raise or lower the signal;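 further: endpoint acts as a background internal control marker rather than a target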
Outline: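 Fluorescence intensity of RT-PCR-derived reporter fragments, resolved by capillary electrophoresis, gives the signal. HepG2 liver cells bearing transfected cis-element reporters were treated 24 h; activity in either direction was fit relative to DMSO-treated controls.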

[4] = ATG_DR4_LXR_CIS: Attagene CIS-FACTORIAL HepG2 Assay for human Liver X Receptor (LXR), DR4 submotif (AID 2282929); conditions: HepG2 Attagene DR4 cis-reporter, mRNA transcription; actives raise or lower the signal
Outline: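 HepG2, transient MRTU transfection, cis-element (DR4) promoter; 24 h compound exposure; total RNA → oligo(dT) RT → PCR → 6-FAM primer extension → HpaI cut → CE. Gain/loss vs DMSO, bidirectional fit.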

[5] = biological target: Aryl hydrocarbon receptor (Homo sapiens) (UniProt P35869); assay: ATG_Ahr_CIS: Attagene CIS-FACTORIAL HepG2 Assay for human Aryl Hydrocarbon Receptor (Ahr) (AID 2282930); conditions: HepG2 AhR cis-factorial reporter transcription; actives raise or lower the signal
Sequence of Aryl hydrocarbon receptor (Homo sapiens) (P35869 whole entry, looked up): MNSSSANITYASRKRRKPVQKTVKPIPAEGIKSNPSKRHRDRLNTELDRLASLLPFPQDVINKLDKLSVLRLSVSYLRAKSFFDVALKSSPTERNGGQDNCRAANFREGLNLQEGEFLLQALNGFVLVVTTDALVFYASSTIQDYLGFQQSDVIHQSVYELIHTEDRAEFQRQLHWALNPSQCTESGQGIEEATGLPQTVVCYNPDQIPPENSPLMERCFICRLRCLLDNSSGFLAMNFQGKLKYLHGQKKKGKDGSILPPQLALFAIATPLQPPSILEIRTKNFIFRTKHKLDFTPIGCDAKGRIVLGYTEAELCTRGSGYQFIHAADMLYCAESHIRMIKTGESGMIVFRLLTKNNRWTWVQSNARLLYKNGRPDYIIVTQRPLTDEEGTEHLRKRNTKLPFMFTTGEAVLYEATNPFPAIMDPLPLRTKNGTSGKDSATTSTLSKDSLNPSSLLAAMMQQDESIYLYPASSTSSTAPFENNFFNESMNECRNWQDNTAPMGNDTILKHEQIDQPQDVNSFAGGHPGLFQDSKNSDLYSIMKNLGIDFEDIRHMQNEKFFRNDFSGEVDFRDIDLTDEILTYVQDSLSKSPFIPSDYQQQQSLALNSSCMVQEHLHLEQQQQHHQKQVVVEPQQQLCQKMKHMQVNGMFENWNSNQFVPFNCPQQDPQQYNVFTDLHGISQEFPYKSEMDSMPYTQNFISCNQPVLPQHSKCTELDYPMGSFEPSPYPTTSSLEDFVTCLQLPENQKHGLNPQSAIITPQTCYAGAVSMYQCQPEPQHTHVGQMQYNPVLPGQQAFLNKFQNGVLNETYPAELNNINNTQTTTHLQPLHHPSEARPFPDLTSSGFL
Outline: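 Reporter mRNA levels, quantified by RT-PCR and fluorescent capillary electrophoresis, reflect endogenous AhR transcriptional activity in HepG2 cells carrying transfected cis-promoter reporter constructs. Readout at 24 h post-dose; gain or loss fitted against DMSO baseline.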

[6] = ATG_AP_1_CIS: Attagene CIS-FACTORIAL HepG2 Assay for human Activator Protein 1 (AP-1) (AID 2282931); conditions: HepG2 Attagene cis-factorial AP-1 reporter mRNA; actives raise or lower the signal
Outline: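 Transient MRTU transfection of HepG2 → 24 h chemical treatment → RNA isolation, RT-PCR, 6-FAM labelling, HpaI digest → capillary electrophoresis. Fit: bidirectional, DMSO negative control.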

[7] = ATG_AP_2_CIS: Attagene CIS-FACTORIAL HepG2 Assay for human Activator Protein 2 (AP-2) (AID 2282932); conditions: HepG2 AP-2 cis-reporter, Attagene transcription factor profiling; actives raise or lower the signal
Outline: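 Transiently transfected HepG2 cells are exposed to chemical for 24 h. Reporter transcripts are then measured as fluorescence following RT-PCR and capillary separation, and gain- or loss-of-signal is fitted relative to DMSO.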

[8] = ATG_BRE_CIS: Attagene CIS-FACTORIAL HepG2 Assay for human Bone Morphogenetic Protein (BMP) Response Element (BRE) (AID 2282933); conditions: HepG2 BMP response element reporter, Attagene transcription factor profiling; actives raise or lower the signal
Outline: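 Endogenous transcription factor activity read in transiently transfected HepG2 cells after 24 h chemical exposure. Bidirectional curve fitting against DMSO; readout is reporter transcript level by RT-PCR with capillary electrophoresis of labelled products.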

[9] = biological target: Transcription factor E2F1 (Homo sapiens) (UniProt Q01094); assay: ATG_E2F_CIS: Attagene CIS-FACTORIAL HepG2 Assay for human E2F Transcription Factor 1 (AID 2282935); conditions: HepG2 Attagene cis-reporter, E2F reporter RNA transcripts; actives raise or lower the signal
Sequence of Transcription factor E2F1 (Homo sapiens) (Q01094 whole entry, looked up): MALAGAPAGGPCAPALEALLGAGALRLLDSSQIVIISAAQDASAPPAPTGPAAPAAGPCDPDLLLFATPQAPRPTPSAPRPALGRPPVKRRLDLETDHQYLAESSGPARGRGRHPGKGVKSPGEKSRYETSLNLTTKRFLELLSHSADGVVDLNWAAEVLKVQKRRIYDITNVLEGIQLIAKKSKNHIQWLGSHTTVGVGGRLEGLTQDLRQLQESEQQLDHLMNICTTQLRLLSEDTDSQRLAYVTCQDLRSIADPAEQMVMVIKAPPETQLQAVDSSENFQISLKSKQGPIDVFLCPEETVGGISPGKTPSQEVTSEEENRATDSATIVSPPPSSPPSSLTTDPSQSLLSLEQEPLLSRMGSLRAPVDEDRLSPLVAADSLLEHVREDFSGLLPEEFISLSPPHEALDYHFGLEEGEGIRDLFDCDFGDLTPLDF
Outline: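 Fluorescent RT-PCR products, digested with HpaI for 2 h at 37 C, are separated by capillary electrophoresis. Source RNA comes from transfected HepG2 cultures treated for 24 h.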

[10] = ATG_E_Box_CIS: Attagene CIS-FACTORIAL HepG2 Assay for human Enhancer Box (E-box) (AID 2282936); conditions: HepG2 E-box cis-reporter transcription, actives raise or lower the signal
Outline: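 Fluorescent reporter fragments separated by capillary electrophoresis gave the signal; mRNA came from HepG2 cells transfected with cis-element reporters and treated 24 h. Curves fitted bidirectionally relative to DMSO controls.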

[11] = ATG_M_61_CIS: Attagene CIS-FACTORIAL HepG2 Assay for M61 Transcription Factor (Internal Marker) (AID 2282937); conditions: HepG2 Attagene CIS-FACTORIAL M61 internal marker reporter; actives raise or lower the signal
Outline: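 Human liver HepG2, transient MRTU transfection (cis promoter elements), 24 h compound. Total RNA → oligo(dT) RT → PCR → FAM label → HpaI → CE. Internal background marker; bidirectional fitting, DMSO = baseline.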

[12] = ATG_EGR_CIS: Attagene CIS-FACTORIAL HepG2 Assay for human Early Growth Response 1 (EGR1) (AID 2282938); conditions: HepG2 Attagene CIS-FACTORIAL EGR reporter mRNA; actives raise or lower the signal
Outline: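 Transient transfection of human HepG2 with multiple cis-regulated reporter units, chemical exposure 24 h, total RNA isolated. Reverse transcription, PCR, fluorescent labelling and capillary electrophoresis quantify reporter transcripts; activity fitted bidirectionally against DMSO.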

[13] = ATG_M_19_CIS: Attagene CIS-FACTORIAL HepG2 Assay for M19 Transcription Factor (Internal Marker) (AID 2282939); conditions: HepG2 Attagene CIS-FACTORIAL M19 internal marker reporter; actives raise or lower the signal
Outline: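 Internal marker readout, fitted in both directions against DMSO, from HepG2 cells carrying transfected cis-element reporter constructs; RT-PCR and capillary electrophoresis of reporter mRNA after 24 h exposure.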

[14] = ATG_ERE_CIS: Attagene CIS-FACTORIAL HepG2 Assay for Estrogen Response Element (ERE) (AID 2282940); conditions: HepG2 ERE cis-reporter, Attagene RNA transcript; actives raise or lower the signal
Outline: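 After 24 h compound treatment, RNA from transfected HepG2 cells was reverse-transcribed, reporter cDNA PCR-amplified, FAM-labelled, HpaI-cut and resolved by capillary electrophoresis. ERE-driven cis reporter transcripts reflect endogenous factors; gain or loss scored against DMSO.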

[15] = ATG_Ets_CIS: Attagene CIS-FACTORIAL HepG2 Assay for human Erythroblast Transformation Specific (ETS) (AID 2282941); conditions: HepG2 ETS cis-reporter transcription, actives raise or lower the signal
Outline: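 Multiplexed reporter transcript profiling: HepG2, 24 h treatment, total RNA to cDNA, PCR, 6-FAM labelling, HpaI cut, capillary electrophoresis. Gain- or loss-of-signal fitted against DMSO.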

[16] = ATG_FoxO_CIS: Attagene CIS-FACTORIAL HepG2 Assay for human Forkhead box O (FoxO) (AID 2282943); conditions: HepG2 Attagene cis-reporter, FoxO element, mRNA; actives raise or lower the signal
Outline: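 Endogenous transcription factor activity read from multiplexed cis-promoter reporter transcripts in transiently transfected HepG2, 24 h after dosing. Reporter RNA measured via RT-PCR plus capillary electrophoresis of FAM-labeled products; gain or loss relative to DMSO.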

[17] = ATG_GLI_CIS: Attagene CIS-FACTORIAL HepG2 Assay for human Zinc Finger Protein GLI1 (AID 2282945); conditions: HepG2, Attagene cis-factorial reporter mRNA, GLI element; actives raise or lower the signal
Outline: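 Bidirectional curve fits relative to DMSO, using reporter mRNA levels from RT-PCR plus capillary electrophoresis. Cells were HepG2 transiently carrying cis-regulated reporter constructs, harvested 24 h after dosing.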

[18] = biological target: Hepatocyte nuclear factor 3-beta (Homo sapiens) (UniProt Q9Y261); assay: ATG_FoxA2_CIS: Attagene CIS-FACTORIAL HepG2 Assay for human Forkhead box A2 (FOXA2) (AID 2282942); conditions: HepG2 cis-reporter transcription factor activity, 24 h; actives raise or lower the signal
Sequence of Hepatocyte nuclear factor 3-beta (Homo sapiens) (Q9Y261 whole entry, looked up): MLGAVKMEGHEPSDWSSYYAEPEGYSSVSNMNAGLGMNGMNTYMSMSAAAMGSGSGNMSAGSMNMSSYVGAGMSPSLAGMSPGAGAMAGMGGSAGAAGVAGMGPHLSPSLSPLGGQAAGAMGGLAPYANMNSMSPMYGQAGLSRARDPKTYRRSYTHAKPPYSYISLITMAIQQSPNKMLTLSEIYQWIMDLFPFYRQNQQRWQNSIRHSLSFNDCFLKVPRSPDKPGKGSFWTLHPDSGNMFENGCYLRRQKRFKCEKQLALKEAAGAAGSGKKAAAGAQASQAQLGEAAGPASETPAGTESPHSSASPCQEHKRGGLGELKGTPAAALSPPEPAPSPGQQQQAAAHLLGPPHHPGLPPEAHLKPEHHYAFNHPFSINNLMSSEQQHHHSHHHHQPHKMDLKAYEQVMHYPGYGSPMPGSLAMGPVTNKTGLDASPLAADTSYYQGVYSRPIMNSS
Outline: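 Transient MRTU transfection of HepG2 liver cells; 24 h treatment; total RNA → oligo(dT) RT → PCR → FAM primer extension → HpaI cut → CE. Bidirectional fit vs DMSO.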

[19] = ATG_GATA_CIS: Attagene CIS-FACTORIAL HepG2 Assay for human GATA Binding Protein (AID 2282944); conditions: HepG2 GATA cis-element reporter, Attagene multiplex mRNA; actives raise or lower the signal
Outline: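 Reporter transcripts from a GATA cis-regulated unit, among multiplexed reporters in transfected HepG2 cells, were measured by RT-PCR with capillary electrophoresis after 24 h dosing. Induction or loss scored relative to DMSO.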

[20] = biological target: Retinoic acid receptor alpha (Homo sapiens) (UniProt P10276); assay: ATG_DR5_RAR_CIS: Attagene CIS-FACTORIAL HepG2 Assay for human Retinoic Acid Receptor Alpha (RARE), DR5 submotif (AID 2282934); conditions: HepG2 Attagene cis-factorial RARE DR5 reporter, mRNA; actives raise or lower the signal
Sequence of Retinoic acid receptor alpha (Homo sapiens) (P10276 whole entry, looked up): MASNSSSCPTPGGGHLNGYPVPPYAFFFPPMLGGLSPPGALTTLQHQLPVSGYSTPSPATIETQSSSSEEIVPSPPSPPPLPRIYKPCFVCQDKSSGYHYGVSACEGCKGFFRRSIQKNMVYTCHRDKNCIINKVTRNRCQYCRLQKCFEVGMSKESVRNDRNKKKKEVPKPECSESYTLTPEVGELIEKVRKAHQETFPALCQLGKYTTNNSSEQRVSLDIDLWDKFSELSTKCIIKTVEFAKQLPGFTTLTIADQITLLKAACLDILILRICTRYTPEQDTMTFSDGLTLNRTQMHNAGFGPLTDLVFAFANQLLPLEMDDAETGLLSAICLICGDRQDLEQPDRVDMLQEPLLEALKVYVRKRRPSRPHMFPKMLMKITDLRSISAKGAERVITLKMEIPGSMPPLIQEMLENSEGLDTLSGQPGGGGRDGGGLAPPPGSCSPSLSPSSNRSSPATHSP
Outline: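 Reporter transcripts from a DR5-regulated unit, measured via RT-PCR plus capillary electrophoresis, reflect endogenous RAR activity in transiently transfected human HepG2 liver cells. Exposure lasted 24 h; gain or loss of signal scored against DMSO.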

Measured: outcome

O=c1[nH]c(=O)c2[nH]c(=O)[nH]c2[nH]1
not listed: [18] | [19] | [20]
inactive: all other assays above

CC=CCO
not listed: [20]
inactive: all other assays above

C[Si](C)(CCCN)O[Si](C)(C)CCCN
not listed: [10] | [20]
inactive: all other assays above

C=C[C@](C)(O)CC[C@@H]1[C@@]2(C)CCCC(C)(C)[C@@H]2CC[C@@]1(C)O
not listed: [10]
inactive: all other assays above

CCCCCC/C=C/C=O
not listed: [10] | [12] | [14]
inactive: all other assays above

CCOC(=O)[C@H](C)O
not listed: [15] | [20]
inactive: all other assays above
